From PubChem BioAssay (NCI)
About 83,000 compounds went through this panel and 20% of them were active in at least one assay; those are over-represented in the sample as a whole.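 Cells were grown in 96-well plates and exposed to the test compound at a single concentration for 48 hours; results are reported as percent growth, with values below 10 considered active.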 Activity calls are given as the source filed them.

Legend:
Test in all cases: NCI-60 one-dose screen, 48 h (100 = growth as untreated, 0 = no growth, -100 = all killed)
Settings in all cases: 10 µM
[1] = system: DU-145 prostate
[2] = system: K-562 leukemia
[3] = system: MALME-3M melanoma
[4] = system: MDA-MB-231 breast
[5] = system: RXF 393 renal
[6] = system: SF-268 CNS
[7] = system: SF-295 CNS
[8] = system: SF-539 CNS
[9] = system: M14 melanoma
[10] = system: HCT-15 colon
[11] = system: HT29 colon
[12] = system: SNB-75 CNS
[13] = system: SNB-19 CNS
[14] = system: U251 CNS
[15] = system: PC-3 prostate
[16] = system: SK-MEL-5 melanoma
[17] = system: UACC-62 melanoma
[18] = system: LOX IMVI melanoma
[19] = system: SK-MEL-28 melanoma

Measured: growth

COc1cc2ncnc(NC3CCC(O)CC3)c2cc1OC (configuration not stated)
inactive: [1] 102% | [2] 58.2% | [3] 103% | [4] 93.7% | [5] 102% | [6] 101% | [7] 94.9% | [8] 95.4% | [9] 98.8% | [10] 101% | [11] 90% | [12] 91.9% | [13] 97.4% | [14] 90.2% | [15] 87.7% | [16] 98.6% | [17] 97.1% | [18] 95.3% | [19] 108%

Clc1nc2ccccc2cc1Cn1nnc(Cc2ccccc2)n1
inactive: [1] 75.2% | [2] 55.2% | [3] 65.6% | [4] 53.1% | [5] 83.9% | [6] 65.7% | [7] 47.6% | [8] 81.2% | [9] 73.6% | [10] 65% | [11] 71.5% | [12] 55.4% | [13] 89.9% | [14] 76.3% | [17] 51.7% | [18] 53.6% | [19] 84.7%
active: [16] 0.724%

C=C/C(C)=C/C[C@]1(C)[C@H](C)[C@@H](OC(=O)CCC)[C@H](O)[C@@]23C(=C[C@H](OC)C[C@@H]12)[C@@H](OC(=O)CCC)O[C@H]3OC(C)=O
active: [3] -63.7% | [4] -62.7% | [5] -89.4% | [6] -8.13% | [7] -59.6% | [8] -74.4% | [9] -45.7% | [10] -67.4% | [11] -66.9% | [12] -84.1% | [14] -22% | [16] -88% | [17] -78.3% | [18] -66.4% | [19] -49.8%
inactive: [1] 14.3% | [2] 10.3% | [13] 27.4%

CNC(=O)c1cn(C2CC2)c2cc(N3CCN(C(=O)c4cc(OC)c(OC)c(OC)c4)CC3)c(F)cc2c1=O
inactive: [1] 104% | [2] 104% | [3] 103% | [4] 98.2% | [5] 112% | [6] 96.8% | [7] 98% | [8] 98.9% | [9] 109% | [10] 100% | [11] 99.2% | [12] 96% | [13] 96.4% | [14] 96.3% | [15] 89.9% | [16] 98.3% | [17] 96.5% | [18] 94.7% | [19] 105%

COc1cc(C(=O)/C=C/c2c[nH]c3ccccc23)cc(OC)c1OC
active: [1] 5.54% | [8] -1.84% | [9] 8.91% | [11] -21.1% | [16] -53.1%
inactive: [2] 11.3% | [3] 52.5% | [4] 13% | [5] 43% | [6] 20.3% | [7] 16.9% | [10] 19% | [12] 45.9% | [13] 34.9% | [14] 14.7% | [15] 35.4% | [17] 30.6% | [18] 14.4% | [19] 64.7%

N#Cc1c(N)nc(-c2cc(F)cc(C(F)(F)F)c2)nc1-c1ccccc1F
inactive: [1] 61% | [2] 56.7% | [3] 33.2% | [4] 21.3% | [5] 37.4% | [6] 55.3% | [7] 35.2% | [8] 52.1% | [9] 63.1% | [10] 67.4% | [11] 39.7% | [12] 13.6% | [13] 46.5% | [14] 19.5% | [15] 81.4% | [16] 93.6% | [17] 84% | [18] 54% | [19] 75.9%

O=C(CN1CCN(C(=O)c2ccccc2)CC1)Nc1ccccc1SCc1ccccc1
inactive: [1] 101% | [2] 66% | [3] 86.1% | [4] 68.7% | [5] 111% | [6] 90.9% | [7] 86.9% | [8] 89.1% | [9] 79.4% | [10] 87.3% | [11] 81% | [12] 75.6% | [13] 90.7% | [14] 90.8% | [15] 57.9% | [16] 56.9% | [18] 73.9% | [19] 98.2%

CCCCCCCCCCCCCCCCCC[n+]1ccc2c(C)c3c(c(C)c2c1)c1cc(O)ccc1n3CC
active: [2] 9.4% | [3] -55.2% | [5] -7.68% | [6] 4.77% | [7] -1.22% | [8] -21.2% | [9] -2.39% | [13] 5.25% | [14] -34.9% | [16] -94.2% | [17] -11.8% | [19] 7.4%
inactive: [1] 40.4% | [4] 19% | [10] 48.8% | [11] 17.2% | [12] 24.5% | [18] 20.6%

COCCn1cc(-c2nc(-c3cccnc3)cs2)c2cc(F)ccc21
inactive: [1] 90.4% | [2] 95.2% | [3] 99.8% | [4] 92.3% | [5] 99.5% | [6] 90.7% | [7] 95.6% | [8] 80.9% | [9] 96.2% | [10] 76.4% | [11] 72.3% | [12] 94.4% | [13] 97.3% | [14] 90.2% | [16] 82.9% | [17] 89.2% | [18] 90.7%

COc1cc(-c2csc(NC(=O)Nc3cc(C(F)(F)F)cc(C(F)(F)F)c3)n2)cc(OC)c1OC
inactive: [1] 20.3% | [2] 17.5% | [4] 14.4% | [5] 47% | [6] 32.7% | [8] 23% | [9] 21.9% | [10] 11.8% | [12] 34.1% | [13] 25.3% | [17] 18.7% | [19] 17.6%
active: [3] 6.56% | [7] -10.4% | [11] 7.94% | [14] 9.2% | [15] 4.29% | [16] -4.49% | [18] 6.63%

CCOC(=O)c1sc2ncnc(Nc3ccc4c(cnn4C(=O)Nc4ccccc4)c3)c2c1C
inactive: [1] 64.6% | [2] 91.6% | [3] 32.7% | [4] 37.2% | [5] 55.4% | [6] 66.2% | [7] 98.3% | [8] 19.2% | [9] 63.7% | [10] 72.6% | [11] 40.7% | [12] 10.7% | [13] 85.8% | [14] 53% | [16] 31.1% | [17] 59.7% | [18] 36.4% | [19] 72.7%

COc1cc(C(=O)/C(C)=C/c2c[nH]c3ccccc23)cc(OC)c1OC
active: [1] 2.39% | [8] -3.72% | [9] -1.18% | [10] 9.94% | [11] 5.62% | [16] -36.4%
inactive: [2] 14.3% | [3] 68.1% | [4] 16.1% | [5] 46.2% | [6] 26.8% | [7] 12.4% | [12] 36.3% | [13] 34% | [14] 18.1% | [15] 19.8% | [17] 40.2% | [18] 17.8% | [19] 66.2%

Cc1ccc(/C=C/C(=O)C(=O)/C=C/c2ccc(C)cc2)cc1
inactive: [1] 112% | [2] 95.2% | [3] 96.8% | [4] 106% | [5] 117% | [6] 108% | [7] 101% | [8] 96.2% | [9] 95.2% | [10] 95.5% | [11] 91.4% | [12] 90.4% | [13] 103% | [14] 93% | [15] 92.2% | [16] 106% | [18] 89.3% | [19] 108%

Cc1noc(C)c1CSc1ccccc1C(=O)N1CCN(c2cccc(C(F)(F)F)c2)CC1
inactive: [1] 95.7% | [2] 52.8% | [3] 84.5% | [4] 65.7% | [5] 99.8% | [6] 95.3% | [7] 75.2% | [8] 87.4% | [9] 71.6% | [10] 72.4% | [11] 69.4% | [12] 76.2% | [13] 81.5% | [14] 88.2% | [15] 55.3% | [16] 43.5% | [17] 52.2% | [18] 74.9% | [19] 91.4%

CC(=O)N[C@H](C(=O)N[C@@H](CCCNC(=N)N)C(=O)N[C@@H](CCCCN)C(=O)N[C@@H](CCCNC(=N)N)C(=O)N[C@]1(C)CCCCCC/C=C\CCC[C@@](C)(C(=O)N[C@@H](CCCNC(=N)N)C(=O)N[C@@H](CCC(=O)O)C(=O)N[C@@H](CC(C)C)C(=O)N[C@H](C(=O)N[C@@H](CCC(=O)O)C(N)=O)C(C)C)NC(=O)[C@H](CCC(N)=O)NC(=O)[C@H](CC(C)C)NC(=O)[C@H](CC(C)C)NC(=O)[C@H](CCCNC(=N)N)NC(=O)[C@H](CCCNC(=N)N)NC(=O)[C@H](CC(C)C)NC1=O)C(C)C
inactive: [7] 14.3% | [11] 15.7% | [18] 29.4%
active: [1] -72.7% | [2] -18.8% | [3] -28.7% | [4] -39.5% | [5] -51.5% | [6] -51.5% | [8] -47% | [9] -41.9% | [10] -10.8% | [12] 2.79% | [13] 6.45% | [14] -40.9% | [15] -4.64% | [16] -68.8% | [17] -43.3% | [19] -29.7%
